Measured values published in PubChem BioAssay AID720504 (National Center for Advancing Translational Sciences (NCATS), 2013).
In all, about 360,000 compounds went through this assay and about 10,000 (2.8%) were called active. Not shown: some 4% with an inconclusive outcome. The call rests on the fitted dose curve; in most records, active means well fitted inhibition curve with a large enough effect; inconclusive means small, poorly fitted or top-dose-only effect; inactive means flat fitted curve, though single readings scatter. The entries come from a sample that favours actives as a whole.

molecular target: Serine/threonine-protein kinase PLK1 (Homo sapiens) (UniProt P53350); assay: qHTS for Inhibitors of PLK1-PDB (polo-like kinase 1 - polo-box domain): Primary Screen; conditions: Plk1 PBD binding of FITC phosphopeptide, fluorescence polarization; further: nearly all actives have a fitted effect of over 65% in size; on max response, negative = inhibition: series mostly up to about 57 µM
Sequence (P53350 whole entry, looked up, the tested form may be a part): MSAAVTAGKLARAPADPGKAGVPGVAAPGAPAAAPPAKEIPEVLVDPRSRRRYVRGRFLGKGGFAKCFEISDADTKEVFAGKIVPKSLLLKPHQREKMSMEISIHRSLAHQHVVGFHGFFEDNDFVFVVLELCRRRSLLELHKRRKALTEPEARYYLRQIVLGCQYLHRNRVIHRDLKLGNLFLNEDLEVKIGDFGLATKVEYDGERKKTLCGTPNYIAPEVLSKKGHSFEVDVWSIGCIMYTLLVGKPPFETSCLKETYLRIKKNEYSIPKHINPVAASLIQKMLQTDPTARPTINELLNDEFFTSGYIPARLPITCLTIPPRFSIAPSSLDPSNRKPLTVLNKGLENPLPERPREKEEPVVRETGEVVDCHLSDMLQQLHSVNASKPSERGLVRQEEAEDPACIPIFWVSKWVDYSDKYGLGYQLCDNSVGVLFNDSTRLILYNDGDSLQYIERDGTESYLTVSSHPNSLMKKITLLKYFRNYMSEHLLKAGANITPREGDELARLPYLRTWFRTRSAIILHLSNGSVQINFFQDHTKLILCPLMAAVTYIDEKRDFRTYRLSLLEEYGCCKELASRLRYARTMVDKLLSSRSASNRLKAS
On the % scale 0 is the no-effect control and ±100 the full control effect; potency means the concentration at half of the fitted maximal effect.

Q: With `COc1ccc(NC(=O)ON=C2c3ccccc3-c3ccccc32)cc1` as the compound, how does the max response, negative = inhibition read?
A: Its max response, negative = inhibition is -8.43% (inactive).

Q: How did the max response, negative = inhibition turn out when `COc1ccc(N2c3ccccc3CN(Cc3ccccc3)[C@@H](C)[C@H]2Cc2ccc(-c3ccccc3)cc2)cc1` was run?
A: The max response, negative = inhibition was 3.32% (inactive).

Q: Which max response, negative = inhibition does the source give for `CC(=O)Nc1ccc(CNc2nc(NCCN(C)C)nc3cc(-c4ccccc4)sc23)cc1` here?
A: Its max response, negative = inhibition is 0.652% (inactive).

Q: With `Cc1ccc(NC(=O)Cn2sc3ccccc3c2=O)cc1` as the compound, how does the Potency read?
A: The Potency was 2.38 µM (active).

Q: Which max response, negative = inhibition does the source give for `O=C(NCc1cccnc1)c1cc(C2CCCCN2C(=O)CCc2ccccc2)on1` (configuration not stated) here?
A: Its max response, negative = inhibition is -11.3% (inactive).

Q: How did the max response, negative = inhibition turn out when `O=C(NCc1nnnn1-c1ccc(Cl)cc1)c1ccc2c(c1)OCO2` was run?
A: Its max response, negative = inhibition is -15.4% (inactive).

Q: How did the max response, negative = inhibition turn out when `Cc1nc2ccccn2c(=O)c1NC(=O)c1ccc(Br)o1` was run?
A: The max response, negative = inhibition was -0.655% (inactive).

Q: Which max response, negative = inhibition does the source give for `COc1ccc(-n2cc(-c3ccccc3)c3c(=S)nc[nH]c32)cc1` here?
A: The max response, negative = inhibition was -12.3% (inactive).

Q: How did the Potency turn out when `O=C(c1ccc(F)cc1)n1c(=S)nc2ccccn21` was run?
A: The Potency was 26.7 µM (active).

Q: With `O=C(O)CC/C(=C\c1cc2c(cc1Br)OCO2)c1nc2ccccc2s1` as the compound, how does the Potency read?
A: The Potency was 23.8 µM (active).

Q: Which max response, negative = inhibition does the source give for `COc1ccc(-n2c(-c3ccc(Cl)cc3)n[nH]c2=S)c(OC)c1` here?
A: The max response, negative = inhibition was -18.3% (inactive).

Q: With `C[C@H](NC(=O)[C@@H]1CCCN1C(=O)[C@@H]1CCCN1C(=O)c1ccccc1)c1ccccc1` as the compound, how does the max response, negative = inhibition read?
A: The max response, negative = inhibition was -0.0066% (inactive).

Q: Which max response, negative = inhibition does the source give for `Cc1sc2ncnc(SCC(=O)NC3CCS(=O)(=O)C3)c2c1C` (configuration not stated) here?
A: Its max response, negative = inhibition is -10.2% (inactive).

Q: For `CC(C)=C1SC(N2CCN(c3cccc(C)c3)CC2)=NC1=O`, which max response, negative = inhibition is on record?
A: Its max response, negative = inhibition is -13.5% (inactive).

Q: Which max response, negative = inhibition does the source give for `Cc1nn(C(=O)c2ccoc2C)c(N)c1-c1ccccc1` here?
A: Its max response, negative = inhibition is -3.12% (inactive).

Q: For `COc1cccc(OC)c1C(=O)NC(=S)Nc1ccc(N2CCOCC2)c(Cl)c1`, which max response, negative = inhibition is on record?
A: Its max response, negative = inhibition is -8.56% (inactive).

Q: For `COCOc1cccc(CN2CCC(C)(Oc3ccc(SC)cc3)C2)c1` (configuration not stated), which max response, negative = inhibition is on record?
A: The max response, negative = inhibition was -0.463% (inactive).

Q: With `COC(=O)C1=CN(C)C=C(C(=O)OC)C1c1ccc(Cl)cc1Cl` as the compound, how does the max response, negative = inhibition read?
A: Its max response, negative = inhibition is 2.45% (inactive).

Q: Which max response, negative = inhibition does the source give for `COc1ccc(NC(=O)N(C)C[C@@H]2OCc3cn(nn3)CCCC(=O)N([C@H](C)CO)C[C@H]2C)c(OC)c1` here?
A: Its max response, negative = inhibition is -13% (inactive).

Q: `O=C(Cn1ncc(N2CCCC2)c(Br)c1=O)c1ccc(Cl)cc1` was tested. Which max response, negative = inhibition did it give?
A: Its max response, negative = inhibition is -7.29% (inactive).

Q: How did the max response, negative = inhibition turn out when `CCCNC(=O)c1cc2c(c(-c3cccc(-c4ccc(C#N)cc4)c3)n1)[C@@H](CCO)N(C(=O)CC)C2` was run?
A: The max response, negative = inhibition was -12.5% (inactive).

Q: For `CCOC(=O)C1CCCN(C(=O)c2ccc(C)c(F)c2)CC1` (configuration not stated), which max response, negative = inhibition is on record?
A: Its max response, negative = inhibition is -7.52% (inactive).

Q: `CCCCCCCCN1C(=O)[C@H](CC(=O)NCC23CC4CC(CC(C4)C2)C3)C[C@@]2(C(=O)OC)CCCCC=C12` was tested. Which max response, negative = inhibition did it give?
A: The max response, negative = inhibition was -9.18% (inactive).

Q: `Cc1nnsc1S(=O)(=O)Cc1ccccc1Cl` was tested. Which max response, negative = inhibition did it give?
A: The max response, negative = inhibition was -7.17% (inactive).

Q: For `COc1ccc(CCNC(=O)CS(=O)(=O)Cc2nc(-c3ccc(C)cc3)oc2C)cc1OC`, which max response, negative = inhibition is on record?
A: The max response, negative = inhibition was -18.7% (inactive).

Q: For `CCN1/C(=C/C(=S)Nc2ccccc2)Sc2ccccc21`, which Potency is on record?
A: The Potency was 21.2 µM (active).

Q: How did the max response, negative = inhibition turn out when `Cc1ccc(-c2cnc(C(O)c3cccc(C)c3C)[nH]2)cc1` (configuration not stated) was run?
A: Its max response, negative = inhibition is 2.44% (inactive).

Q: How did the Potency turn out when `COc1ccc(Cl)cc1NC(=O)CCS(=O)(=O)c1ccc(Br)cc1` was run?
A: The Potency was 15 µM (active).

Q: Which max response, negative = inhibition does the source give for `COc1ccc(OC)c(NC(=O)c2cc(-c3cc(F)ccc3OCC3CCCO3)n[nH]2)c1` (configuration not stated) here?
A: The max response, negative = inhibition was 1.76% (inactive).

Q: Which max response, negative = inhibition does the source give for `COc1ccc([C@H]2CC(=O)C=C(c3ccc(C)cc3)C2)cc1` here?
A: The max response, negative = inhibition was -18.7% (inactive).

Q: How did the max response, negative = inhibition turn out when `Cc1noc(C)c1S(=O)(=O)N(C)C[C@H]1OCCCC[C@@H](C)Oc2ccc(NC(=O)CCCN(C)C)cc2C(=O)N([C@H](C)CO)C[C@@H]1C` was run?
A: Its max response, negative = inhibition is -12.6% (inactive).

Q: Which max response, negative = inhibition does the source give for `C[C@H]1CN([C@@H](C)CO)C(=O)c2cc(-c3ccccc3F)cnc2O[C@H]1CN(C)C(=O)C1CCOCC1` here?
A: Its max response, negative = inhibition is -20.8% (inactive).

Q: With `O=C(NCc1cccc(C(F)(F)F)c1)c1ccc2sc(COCCO)nc2c1` as the compound, how does the max response, negative = inhibition read?
A: Its max response, negative = inhibition is -3.85% (inactive).

Q: For `OC(c1ccccc1)(c1ccccc1)C1CCN(CCCOc2ccccc2)CC1`, which max response, negative = inhibition is on record?
A: The max response, negative = inhibition was 0.305% (inactive).

Q: For `Cn1cc(CCC(=O)NC2CC2)c2ccccc21`, which max response, negative = inhibition is on record?
A: Its max response, negative = inhibition is -19.7% (inactive).

Q: How did the Potency turn out when `c1ccc(COc2nsnc2N2CCOCC2)cc1` was run?
A: The Potency was 26.7 µM (active).

Q: `CCOC(=O)CNc1nc(Cl)nc(Nc2ccccc2)n1` was tested. Which Potency did it give?
A: Its Potency is 21.2 µM (active).

Q: For `CCN(CC)S(=O)(=O)c1ccc(NC(=O)c2cccnc2Cl)c(NC(=O)c2cccnc2Cl)c1`, which Potency is on record?
A: The Potency was 23.8 µM (active).

Q: `COc1ccc(OCC(=O)NNC(=O)C2CCC2)cc1` was tested. Which max response, negative = inhibition did it give?
A: The max response, negative = inhibition was 3.29% (inactive).

Q: `CCOc1ccccc1NC(=S)C(=C([O-])c1ccc2c(c1)OCCO2)[n+]1ccc(CC)cc1` was tested. Which Potency did it give?
A: Its Potency is 26.7 µM (active).

Q: For `CC(C)/C=N/NC(=O)c1cc(Br)ccc1O`, which max response, negative = inhibition is on record?
A: The max response, negative = inhibition was -13.1% (inactive).

Q: Which max response, negative = inhibition does the source give for `CC(C)C1C(=O)N(Cc2cn(CCC3OCCO3)nn2)CCS(=O)(=O)N1Cc1ccc(-c2ccccc2C(F)(F)F)cc1` (configuration not stated) here?
A: Its max response, negative = inhibition is 0.333% (inactive).

Q: For `CCC(=O)N1Cc2cc(C(=O)NCc3cccc(F)c3)nc(-c3cccc(C4=CCCC4)c3)c2[C@H]1CCO`, which max response, negative = inhibition is on record?
A: The max response, negative = inhibition was -10.3% (inactive).

Q: How did the max response, negative = inhibition turn out when `O=C(O)C(=Cc1ccc([N+](=O)[O-])cc1)CCc1ccccc1` was run?
A: The max response, negative = inhibition was -6.74% (inactive).

Q: For `CC(C)Sc1ncnc2c1cnn2-c1ccccc1`, which max response, negative = inhibition is on record?
A: The max response, negative = inhibition was 2.81% (inactive).

Q: Which Potency does the source give for `C#CCOc1ccc(/C=C2/C(=O)ON=C2C)cc1OCC` here?
A: The Potency was 2.12 µM (active).

Q: For `COc1cc(C(O)c2nc(-c3cnn(C)c3)cs2)ccc1F` (configuration not stated), which max response, negative = inhibition is on record?
A: The max response, negative = inhibition was -2.35% (inactive).

Q: With `O=C(Nc1ccc2c(c1)OCCO2)C1c2ccccc2OCC(=O)N1Cc1ccccn1` (configuration not stated) as the compound, how does the max response, negative = inhibition read?
A: The max response, negative = inhibition was -7.8% (inactive).

Q: For `Nc1nc2cc(Cl)ccc2n1N`, which max response, negative = inhibition is on record?
A: The max response, negative = inhibition was -1.19% (inactive).

Q: `COc1ccc(-c2ccc(C(=O)NC(C)C)c3occc23)c(C)c1` was tested. Which max response, negative = inhibition did it give?
A: The max response, negative = inhibition was -5.99% (inactive).

Q: For `COc1ccc(N2CCN(C(=O)c3cccs3)CC2)cc1`, which max response, negative = inhibition is on record?
A: The max response, negative = inhibition was 0.204% (inactive).

Q: Which max response, negative = inhibition does the source give for `CC(=O)Nc1ccc2nc(NC(=O)CS(=O)(=O)c3ccc(F)cc3)sc2c1` here?
A: The max response, negative = inhibition was -4.56% (inactive).

Q: `Cc1cc(NC(=O)CSc2nc(C(C)C)nc3sc4c(c23)CCC(C)C4)no1` (configuration not stated) was tested. Which max response, negative = inhibition did it give?
A: Its max response, negative = inhibition is -3.46% (inactive).

Q: With `Cc1ccc(S(=O)(=O)N(CCc2ccccc2)c2ccc3c(c2)C2CC3CCN2C(=O)OCc2ccccc2)cc1` (configuration not stated) as the compound, how does the max response, negative = inhibition read?
A: Its max response, negative = inhibition is -9.82% (inactive).

Q: How did the max response, negative = inhibition turn out when `CCOC(=O)c1c(NC(=S)SC)sc(C(=O)N2CCc3ccccc3C2)c1C` was run?
A: Its max response, negative = inhibition is -5.18% (inactive).

Q: How did the Potency turn out when `CCCn1c(SCC(=O)c2ccc3c(c2)OCCO3)nnc1C(C)C` was run?
A: Its Potency is 2.99 µM (active).

Q: With `CCOC(=O)N(C)c1c(CC)nc2c(OCc3ccccc3C(=O)OC)cccn12` as the compound, how does the max response, negative = inhibition read?
A: The max response, negative = inhibition was -14.2% (inactive).
